AMA1 RON2 block: disrupts binding of P. falciparum AMA1 to RON2. Potency, µM (series often up to 58.2 µM), for inactives: top-dose activity change, negative = inhibition, usual class: inhibitors. actives 0.2% (n = 360,000). AlphaScreen AMA1-biotinylated RON2 peptide binding;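 also: potency is read from the fitted curve at half-maximal effect; 0% = vehicle wells and -100% = peptide control; nearly all actives have a fitted effect of over 45% in size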
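AMA1 (3D7) with his tag at 25 nM final met compounds first, then biotinylated RON2 peptide at 25 nM; detection used donor plus acceptor beads, 10 µg/mL apiece, read by AlphaScreen after 30 min at room temperature.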
Pf growth 48h: inhibits P. falciparum growth in the first generation, 48 h. P. falciparum luciferase growth in erythrocytes, 48 h. Potency, µM (titrated, usually from 28.7 µM), without a hit: top-dose activity change, negative = inhibition, hits mostly inhibitors. actives 5.9% (n = 310,000). AID 504832; also: potency is read from the fitted curve at half-maximal effect; % is scaled to controls: 0 for no effect and ±100 for the full control effect
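Firefly luciferase activity from engineered P. falciparum reports growth; inhibitors lower the luminescent signal. Cultures contained 2% hematocrit erythrocytes at 0.1% final parasitemia.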
Shiga inhibitor: inhibitors of Shiga toxin in Vero cells | actives 9.2% (n = 290,000) | Vero cells, Shiga toxin protein synthesis inhibition reporter | inhibition, % at 38.7 µM; in the data active = inhibition mostly above about 28%, no sharp cut-off; inactive = mostly below about 43%; also: 0% is about no effect
Pf growth 96h: P. falciparum growth inhibition at 96 hour, primary screen for plastid delayed-death inhibitors. P. falciparum luciferase reporter growth, 96 h. Potency, µM (series often up to 28.7 µM), without a hit: top-dose activity change, negative = inhibition, hits mostly inhibitors. actives 6.9% (n = 320,000); also: potency is read from the fitted curve at half-maximal effect; % is scaled to controls: 0 for no effect and ±100 for the full control effect
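96 h incubation, 37 C, 5% CO2, of luciferase-reporter P. falciparum-infected RBCs (2% hematocrit, 0.05% parasitemia final) with test compounds; endpoint luminescence.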
Cycloheximide cs: affects cycloheximide protein synthesis inhibition readout, counter-screen; cell reporter, cycloheximide protein synthesis inhibition counterscreen; max response, %; actives 12% (n = 300,000); AID 2314; in the data active = max response mostly above about 13%, no sharp cut-off; inactive = mostly below about 14%; also: read at 38.3 µM for the half of the compounds with a filed dose; 0% is about no effect
SARS PLpro yeast: SARS-CoV PLP inhibition in yeast | actives 0.19% (n = 330,000) | Potency, µM (highest dose often 32.9 µM), for the others: at the highest dose activity, positive = growth rescue, actives largely listed as activators | S. cerevisiae expressing SARS-CoV PLpro, growth rescue; calls by dose curve; also: potency is read from the fitted curve at half-maximal effect; 0% is about no effect; nearly all actives have a fitted effect of over 55% in size
Active calls of the source: *; ? = inconclusive; . = no result given; + = active, no number; [ ] = another dose, or the depositor's remark. Only some compounds are listed: those with a hit (about 19% of all), similar ones and a draw of the others. Unless noted, calls follow the shape of the dose curve; as a rule, active = well fitted curve in the direction sought with a large enough effect; inconclusive = small, poorly fitted or top-dose-only effect, or another doubt; inactive = no such curve, though single readings can be large; an effect the other way counts as inactive or inconclusive.

SMILES | AMA1 RON2 block | Pf growth 48h | Shiga inhibitor | Pf growth 96h | Cycloheximide cs | SARS PLpro yeast
COC(=O)C1=C(C)NC2=C(C(=O)CCC2)C1c1cn(Cc2ccc(Br)cc2)nc1-c1ccccc1 (stereo not drawn) | 0% | 8.3µM* | -4 | 13µM* | -4 | 9%
CCN(CC)C(=O)CSc1nc(O)c(Cc2ccc(OC)cc2)c(=O)[nH]1 | 18% | -6% | -8 | 10% | -1 | 6%
CC12COC3(C(=O)N4CCN(c5ccccn5)CC4)CC1CCC32C (stereo not drawn) | 24% | ? | 1 | -9% | -4 | 0%
O=C(NCc1ccccn1)C1CC(c2ccccc2O)=NO1 (stereo not drawn) | 79% | 10% | -5 | 43%[5.75 µM] | -3 | 0%
COc1cc(CN2CCNC(=O)C2CC(=O)N(C)CCCN2CCOCC2)cc(OC)c1 (stereo not drawn) | 25% | 0% | 5 | 4% | -2 | 2%
COc1ccc(-c2sc3cc4c(cc3c2C#CC2(N)CCCCC2)OCO4)cc1 | -25% | 13µM* | . | ? | . | 0%
CCOC(=O)Cn1nc(C)c(NC(=O)COc2ccccc2[N+](=O)[O-])c1C | -1% | -21% | 1 | -22% | -2 | 3%
Cc1ccc(S(=O)(=O)N2CCC(=O)N(C(COCc3cccc(C)c3)C(C)C)CC2)cc1 (stereo not drawn) | -2% | 10µM* | -12 | 13µM* | -3 | 6%
CCOC(=O)c1sc(NC(=O)C2CC2)cc1C | -4% | ? | 38* | ? | 15* | -20%
COc1ccc(CN(C)C(c2ccccc2)c2nnnn2-c2ccccc2C)c(OC)c1C (stereo not drawn) | -7% | ? | -2 | -13% | -3 | -11%
Cc1ccc(S(=O)(=O)N2CCN(CC(=O)Nc3ccccc3C(=O)NC3CC3)CC2)cc1 | 14% | ? | . | -18% | . | 2%
CCN(CC)S(=O)(=O)c1ccc(C(=O)C(C#N)c2ccccn2)cc1 (stereo not drawn) | 32% | ? | 19 | 21% | -1 | 0%
Cc1[nH]n(-c2ccccc2)c(=O)c1/C=N/NC(=O)c1ccc(O)cc1O | -59% | . | 68* | ? | 29* | 29%
COC(C[C@@H](O)CC(=O)COCc1ccccc1)OC | 4% | 39% | -3 | 72% | 2 | 1%
CCC(=O)Nc1ccc(SC#N)cc1C | -1% | . | -1 | -21% | -3 | -32%
CCc1ccc(N=c2c([N+](=O)[O-])nn(-c3ccc4c(c3)OCCO4)n2O)cc1 | ? | 8% | 46* | ? | 34* | 2%
O=C(NN=C1CCCC1)c1ccc(O)cc1O | 15% | -10% | 124* | 13µM* | 38* | -4%
O=C(Nc1ccccc1Oc1ccsc1C(=O)O)c1ccccc1F | -7% | . | -5 | 0% | -1 | 0%
Cc1ccc(-c2nnc(SCC(=O)N3CC(C)CC(C)C3)o2)cc1C (stereo not drawn) | -4% | 6% | -9 | ? | -2 | -19%
O=c1c2[nH]c3ccccc3c2ncn1CCN1CCCCC1 | 1% | 27% | -8 | 28% | -5 | 3%
O=C(c1noc2c1CCCC2)N1CCc2c([nH]c3ccccc23)C1c1ccccn1 (stereo not drawn) | 11% | ? | 19 | ? | 8.4* | -2%
COc1cc(C2Nc3ccccc3C(=O)N2c2ccccc2)c(Br)cc1OCC(=O)O (stereo not drawn) | 1% | 3% | 24* | 4% | 12 | 19%
O=C1c2ccccc2C(Nc2ccc3nc(-c4cccnc4)[nH]c3c2)N1Cc1ccco1 (stereo not drawn) | -16% | -5% | -7 | ? | 6 | -22%
Cc1cc(N(C)N)nc(NC(=O)NS(=O)(=O)c2ccccc2Cl)n1 | 54% | 11% | 21 | 20% | 16* | 0%
COc1ccc(NC(=S)Nc2cccc(C(C)=O)c2)cc1OC | 7% | -1% | 18 | 12µM* | 14 | 0%
SMILES | AMA1 RON2 block | Pf growth 48h | Shiga inhibitor | Pf growth 96h | Cycloheximide cs | SARS PLpro yeast
CCc1nonc1NC(=O)c1oc2ccccc2c1C | -1% | 9.3µM* | 24 | ? | 36* | -1%
Cc1csc(NC(=O)CSc2ccc([N+](=O)[O-])cn2)n1 | -13% | -33% | 24 | 12µM* | 10 | -3%
CCc1cc(C(=O)c2ccc(OC)cc2)c(NC(=O)CN2CCCC2)s1 | 2% | ? | -5 | ? | 4 | -2%
O=C(Cc1cccc(NC(=O)C2CCCN(C(=O)C3CC3)C2)c1)Nc1ccc(C(=O)N2CCCCC2)cc1 (stereo not drawn) | 3% | . | . | . | . | .
COc1cc(OC)cc(C(=O)NCC(=O)OCc2ccc(Cl)c(Cl)c2)c1 | 21% | -15% | . | -17% | . | -7%
CCOc1cccc(C(=O)N/N=C/c2ccoc2)c1 | 37% | 24% | 49* | -43% | 24* | -2%
COc1ccc(-n2c(SCC(=O)Nc3ccc(C(N)=O)cc3)nc3c([nH]c4ccccc43)c2=O)cc1OC | -1% | ? | -11 | 12µM* | 1 | 0%
O=C(CNc1cccc2ccccc12)N/N=C/c1ccc([N+](=O)[O-])o1 | -9% | 3.3µM* | 14 | 1.2µM* | 10* | -80%
NC(=S)Nc1cnc2ccccc2c1 | 3% | 57% | 56* | 48% | 27* | 1%
Cc1ccc(C(=O)Nc2ccccc2N2CCCC2)cc1 | -13% | -1% | . | 20% | 0 | 0%
Cc1c([C@H]2[C@@H](CC#N)C2(C)C)c2ccccc2n1C | -19% | -14% | -1 | -10% | -1 | -7%
Cn1cc(CN2CC3C[C@@H]4CC2C[C@H](C3)C4)c(-c2ccc3c(c2)OCCO3)n1 | -21% | -20% | 22 | 12µM* | 16 | 1%
CC(=O)NC1Sc2ccccc2N=C1c1ccccc1 (stereo not drawn) | -4% | 175% | 111* | ? | 43* | -8%
CN1C(=O)CCC1c1cccnc1 (stereo not drawn) | . | -5% | . | 1.1µM* | . | .
CC(C)(CO)NCc1cccc(OCc2ccc(Cl)cc2)c1 | -6%[2.32 µM] | -24% | + | ? | 14 | -8%
CCN(CC)S(=O)(=O)c1cccc(C(=O)N[C@H](C(=O)NC2=NCCS2)C(C)C)c1 | 14% | . | . | . | . | 7%
CC1CCC2(CC1)C(Nc1cccc(Cl)c1)=NC(=S)N2CC#N (stereo not drawn) | 1% | ? | 20 | ? | -2 | -2%
